{
  "source": "the supplement of paper PMC8253809",
  "data": [
    {"tested_on": "HGGX6 (H3.3 G34R paediatric high-grade glioma line)", "experiment": "growth inhibition (% activity, log2 RLU normalised to DMSO / staurosporine); higher = more growth inhibition", "details": "33 µM", "summary_of_the_method": "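Approved drugs, at a single final concentration of about 33 μM, were applied in triplicate to pHGG cell lines and H9-derived neural stem cells for 7 days at 37 °C, 5% CO2. The growth-inhibition value is the replicate median of log2-transformed CellTiter-Glo luminescence normalised per plate to % activity between solvent and positive control wells.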", "units": {"growth inhibition": "%"}, "values": [
      {"smiles": "NC[C@H](O)c1ccc(O)c(O)c1", "growth inhibition": 1.96},
      {"smiles": "CC[C@H](C)C(=O)O[C@H]1CCC=C2C=C[C@H](C)[C@H](CC[C@@H]3C[C@@H](O)CC(=O)O3)[C@H]21", "growth inhibition": 12.9},
      {"smiles": "CNC[C@H](O)c1cccc(O)c1", "growth inhibition": 0.958},
      {"smiles": "CC[C@@]1(O)C(=O)OCc2c1cc1n(c2=O)Cc2cc3c(CN(C)C)c(O)ccc3nc2-1", "growth inhibition": 17.2},
      {"smiles": "CC(=O)N[C@H]1[C@H]([C@H](O)[C@H](O)CO)OC(C(=O)O)=C[C@@H]1NC(=N)N", "growth inhibition": -2.7},
      {"smiles": "OC[C@H]1O[C@H](O[C@]2(CCl)O[C@H](CCl)[C@@H](O)[C@@H]2O)[C@H](O)[C@@H](O)[C@H]1Cl", "growth inhibition": -2.77},
      {"smiles": "C[C@]12CC[C@H](O)CC1=CC[C@@H]1[C@@H]2CC[C@]2(C)C(c3cccnc3)=CC[C@@H]12", "growth inhibition": -0.894},
      {"smiles": "CO[C@H]1O[C@@H]2O[C@@]3(C)CC[C@H]4[C@H](C)CC[C@@H]([C@H]1C)[C@@]24OO3", "growth inhibition": 5.37},
      {"smiles": "CN(C)CCOc1ccc(/C(=C(/CCCl)c2ccccc2)c2ccccc2)cc1", "growth inhibition": 5.5},
      {"smiles": "CCCCOc1ccc(OCCCN2CCOCC2)cc1", "growth inhibition": 7.63},
      {"smiles": "Cc1ccc(N(CC2=NCCN2)c2cccc(O)c2)cc1", "growth inhibition": -3.2},
      {"smiles": "COc1cc(C)c(/C=C/C(C)=C/C=C/C(C)=C/C(=O)O)c(C)c1C", "growth inhibition": 6.28},
      {"smiles": "C[C@]12CCC(=O)C=C1CC[C@@H]1[C@@H]2[C@@H](O)C[C@@]2(C)[C@H]1CC[C@]2(O)C(=O)CO", "growth inhibition": 2.56},
      {"smiles": "C[C@@H](NCCCc1cccc(C(F)(F)F)c1)c1cccc2ccccc12", "growth inhibition": 18.9},
      {"smiles": "Clc1ccc2c(c1)CCc1cccnc1C2=C1CCNCC1", "growth inhibition": -1.66},
      {"smiles": "CCc1cc(C(N)=S)ccn1", "growth inhibition": -1.03}
    ]}
  ]
}
